Measurements taken from the supplement of paper PMC10849652.
Of roughly 8,800 targets only a part is listed; those with a hit were picked by preference. About 0.5% of all pairs of compound and target were hits. A number with no mark means an inactive call.

How the values were obtained:
Assay in all cases: log2 fold change, soluble protein after heating vs DMSO (PISA); higher = thermal stabilisation; K562 lysate, 10 uM; active = over 0.2 and 3.5 SD of the protein, either way, in both replicates (recomputed)
[1] = compound: NCC(=O)Nc1ccc(-n2nc(C(F)(F)F)cc2-c2ccc3c(ccc4ccccc43)c2)cc1
How it was run: (§1)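 Log-two fold change in thermal stability relative to solvent controls is reported from duplicates. For each sample, crude K562 extract from dounce-homogenised pellets in PBS pH 7.4 with 1 mM MgCl2, at 1 mg/mL protein, was treated with 10 μM compound for 30 min. Aliquots heated for 3 min across 48°C-58°C were pooled, brought to 0.5% NP-40 at 4°C and cleared at 21,000xg for 90 min. The supernatant was quantified by TMTpro 16plex LC-MS/MS with channel sums equalised.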

[2] = compound: O=C(CCCCCCC(=O)Nc1ccccc1)NO [vorinostat]
How it was run: as §1

[3] = compound: O=C(O)c1ccc2c(c1)nc(Nc1cccc(Cl)c1)c1ccncc12 [silmitasertib]
How it was run: as §1

[4] = compound: O=C1NC(=O)C(c2cnc3ccccn23)=C1c1cn2c3c(cc(F)cc13)CN(C(=O)N1CCCCC1)CC2
How it was run: as §1

[5] = compound: c1cn2cc(-c3ccc4cn[nH]c4c3)nc(Nc3ccc(N4CCOCC4)cc3)c2n1 [entospletinib]
How it was run: as §1

Chain of UniProt P23634 (P23634 whole entry, looked up): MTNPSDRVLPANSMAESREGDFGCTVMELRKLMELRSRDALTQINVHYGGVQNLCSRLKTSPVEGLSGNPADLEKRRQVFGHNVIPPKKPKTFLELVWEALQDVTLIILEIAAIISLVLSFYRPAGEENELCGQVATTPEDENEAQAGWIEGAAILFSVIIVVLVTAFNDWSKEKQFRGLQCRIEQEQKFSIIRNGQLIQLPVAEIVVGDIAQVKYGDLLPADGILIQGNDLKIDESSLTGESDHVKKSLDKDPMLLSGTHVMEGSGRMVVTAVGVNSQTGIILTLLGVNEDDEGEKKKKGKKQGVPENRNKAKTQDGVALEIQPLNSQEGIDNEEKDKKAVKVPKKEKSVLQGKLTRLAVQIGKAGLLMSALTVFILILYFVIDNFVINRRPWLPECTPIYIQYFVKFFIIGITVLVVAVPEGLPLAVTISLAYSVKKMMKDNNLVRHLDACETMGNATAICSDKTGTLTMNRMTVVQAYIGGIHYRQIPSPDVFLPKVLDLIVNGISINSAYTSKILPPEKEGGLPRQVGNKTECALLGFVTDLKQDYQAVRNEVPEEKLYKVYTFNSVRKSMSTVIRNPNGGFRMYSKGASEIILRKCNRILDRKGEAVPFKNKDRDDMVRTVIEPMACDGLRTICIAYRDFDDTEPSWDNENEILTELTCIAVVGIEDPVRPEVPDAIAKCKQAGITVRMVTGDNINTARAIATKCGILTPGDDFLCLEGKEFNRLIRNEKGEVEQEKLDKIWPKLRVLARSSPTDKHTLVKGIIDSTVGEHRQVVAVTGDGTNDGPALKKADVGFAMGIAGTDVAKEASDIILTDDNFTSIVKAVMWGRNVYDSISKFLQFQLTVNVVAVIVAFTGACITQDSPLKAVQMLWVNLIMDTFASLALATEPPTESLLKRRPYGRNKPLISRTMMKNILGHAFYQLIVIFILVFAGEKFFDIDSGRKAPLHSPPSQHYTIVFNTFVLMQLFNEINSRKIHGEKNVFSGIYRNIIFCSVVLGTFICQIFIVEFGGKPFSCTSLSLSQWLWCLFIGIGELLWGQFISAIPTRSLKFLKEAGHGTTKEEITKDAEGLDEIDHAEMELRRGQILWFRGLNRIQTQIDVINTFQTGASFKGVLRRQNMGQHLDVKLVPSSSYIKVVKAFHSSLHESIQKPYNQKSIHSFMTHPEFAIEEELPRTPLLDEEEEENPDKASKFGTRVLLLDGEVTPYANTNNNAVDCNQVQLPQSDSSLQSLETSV
Chain of UniProt Q9Y4P1 (Q9Y4P1 whole entry, looked up): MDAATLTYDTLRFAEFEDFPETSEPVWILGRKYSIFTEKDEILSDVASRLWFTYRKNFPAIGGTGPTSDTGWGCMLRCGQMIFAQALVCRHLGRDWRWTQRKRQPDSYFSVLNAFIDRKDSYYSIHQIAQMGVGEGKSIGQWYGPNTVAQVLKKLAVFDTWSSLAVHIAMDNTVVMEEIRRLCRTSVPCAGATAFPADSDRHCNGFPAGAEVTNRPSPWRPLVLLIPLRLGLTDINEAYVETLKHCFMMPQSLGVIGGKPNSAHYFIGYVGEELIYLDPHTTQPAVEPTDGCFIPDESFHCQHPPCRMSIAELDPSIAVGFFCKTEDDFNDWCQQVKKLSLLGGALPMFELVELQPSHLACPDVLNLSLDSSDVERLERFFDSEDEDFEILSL
Chain of UniProt P40227 (P40227 whole entry, looked up): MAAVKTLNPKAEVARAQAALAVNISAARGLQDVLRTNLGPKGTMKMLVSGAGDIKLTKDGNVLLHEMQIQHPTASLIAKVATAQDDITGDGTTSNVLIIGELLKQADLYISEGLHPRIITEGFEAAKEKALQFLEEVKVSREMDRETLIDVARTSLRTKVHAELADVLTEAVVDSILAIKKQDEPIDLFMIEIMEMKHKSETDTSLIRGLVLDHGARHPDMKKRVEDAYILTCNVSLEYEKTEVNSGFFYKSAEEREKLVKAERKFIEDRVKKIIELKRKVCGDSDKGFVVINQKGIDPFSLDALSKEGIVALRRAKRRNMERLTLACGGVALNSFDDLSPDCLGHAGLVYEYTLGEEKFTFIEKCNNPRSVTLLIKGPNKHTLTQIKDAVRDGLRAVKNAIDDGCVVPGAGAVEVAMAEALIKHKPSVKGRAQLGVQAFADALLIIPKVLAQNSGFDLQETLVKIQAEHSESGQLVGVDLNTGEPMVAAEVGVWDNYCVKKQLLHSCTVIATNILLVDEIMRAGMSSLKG
Chain of UniProt Q9HB09 (Q9HB09 whole entry, looked up): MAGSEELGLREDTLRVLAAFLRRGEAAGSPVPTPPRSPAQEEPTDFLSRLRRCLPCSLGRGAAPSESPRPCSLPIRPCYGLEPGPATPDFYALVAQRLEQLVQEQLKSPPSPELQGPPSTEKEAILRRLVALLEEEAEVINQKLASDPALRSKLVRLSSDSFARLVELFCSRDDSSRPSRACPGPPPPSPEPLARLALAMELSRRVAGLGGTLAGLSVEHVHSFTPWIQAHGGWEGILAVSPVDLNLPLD
Chain of UniProt Q15059 (Q15059 whole entry, looked up): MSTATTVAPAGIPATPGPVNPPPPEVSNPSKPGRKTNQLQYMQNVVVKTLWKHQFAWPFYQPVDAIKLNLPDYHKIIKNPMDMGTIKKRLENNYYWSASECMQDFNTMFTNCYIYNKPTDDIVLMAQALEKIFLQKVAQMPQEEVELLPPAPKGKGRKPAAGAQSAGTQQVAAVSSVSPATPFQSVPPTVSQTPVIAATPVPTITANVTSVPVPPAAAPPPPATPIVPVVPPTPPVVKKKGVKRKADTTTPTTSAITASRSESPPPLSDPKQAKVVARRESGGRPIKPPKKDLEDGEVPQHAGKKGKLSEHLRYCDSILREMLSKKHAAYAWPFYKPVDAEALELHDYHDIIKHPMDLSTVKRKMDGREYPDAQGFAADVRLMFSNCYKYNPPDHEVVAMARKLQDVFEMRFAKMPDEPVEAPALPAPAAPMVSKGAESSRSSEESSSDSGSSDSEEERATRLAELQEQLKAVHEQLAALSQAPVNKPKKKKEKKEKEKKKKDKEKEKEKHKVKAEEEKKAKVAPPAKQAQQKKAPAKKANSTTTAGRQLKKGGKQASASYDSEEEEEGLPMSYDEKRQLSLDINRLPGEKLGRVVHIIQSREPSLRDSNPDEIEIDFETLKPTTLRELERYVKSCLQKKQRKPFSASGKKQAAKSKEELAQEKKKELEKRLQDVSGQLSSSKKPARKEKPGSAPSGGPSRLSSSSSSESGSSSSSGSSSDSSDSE
Chain of UniProt Q8N960 (Q8N960 whole entry, looked up): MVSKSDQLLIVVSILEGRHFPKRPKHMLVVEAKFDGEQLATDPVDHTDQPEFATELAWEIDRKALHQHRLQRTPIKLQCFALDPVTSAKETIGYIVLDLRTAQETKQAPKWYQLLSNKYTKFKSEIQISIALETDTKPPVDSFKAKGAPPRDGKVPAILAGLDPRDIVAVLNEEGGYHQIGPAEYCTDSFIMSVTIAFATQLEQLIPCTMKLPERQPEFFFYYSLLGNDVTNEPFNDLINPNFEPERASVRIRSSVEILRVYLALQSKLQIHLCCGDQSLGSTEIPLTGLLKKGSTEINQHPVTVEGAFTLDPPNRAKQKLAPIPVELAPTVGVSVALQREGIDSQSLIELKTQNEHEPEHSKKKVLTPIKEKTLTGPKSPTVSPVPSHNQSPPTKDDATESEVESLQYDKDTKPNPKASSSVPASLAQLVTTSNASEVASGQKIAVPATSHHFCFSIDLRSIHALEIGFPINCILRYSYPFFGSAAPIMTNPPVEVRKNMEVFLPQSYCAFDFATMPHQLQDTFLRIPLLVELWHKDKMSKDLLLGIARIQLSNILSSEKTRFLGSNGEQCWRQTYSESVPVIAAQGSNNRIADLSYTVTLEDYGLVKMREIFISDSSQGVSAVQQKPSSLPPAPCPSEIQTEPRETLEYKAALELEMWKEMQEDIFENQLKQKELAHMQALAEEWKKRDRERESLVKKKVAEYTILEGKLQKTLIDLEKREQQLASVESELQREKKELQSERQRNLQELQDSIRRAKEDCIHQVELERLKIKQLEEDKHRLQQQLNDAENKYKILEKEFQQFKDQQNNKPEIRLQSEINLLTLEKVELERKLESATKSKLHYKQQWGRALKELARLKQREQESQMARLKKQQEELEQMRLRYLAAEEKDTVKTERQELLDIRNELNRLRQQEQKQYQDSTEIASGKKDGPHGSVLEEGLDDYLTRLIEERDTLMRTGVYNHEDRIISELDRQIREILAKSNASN

Target	log2 fold change [1]	log2 fold change [2]	log2 fold change [3]	log2 fold change [4]	log2 fold change [5]
BCL2L12 (UniProt Q9HB09)	0.031	-0.033	0.1	-0.085	-0.129
CALM2 (UniProt P0DP24)	0.008	-0.027	0.064	-0.121	-0.048
CAD (UniProt P27708)	0.012	-0.067	0.026	0.008	0
CCT6A (UniProt P40227)	0.004	0.049	-0.005	0.012	0.024
ATP2B4 (UniProt P23634)	-0.026	-0.042	-0.003	-0.079	-0.042
ATG4B (UniProt Q9Y4P1)	-0.009	-0.274 (active)	0.043	-0.014	0.021
BRD3 (UniProt Q15059)	0.052	-0.117	-0.146	0.021	-0.018
CEP120 (UniProt Q8N960)	0.261	0.042	-0.075	0.135	-0.13
BCORL1 isoform 3 (UniProt Q5H9F3)	0.177	-0.004	-0.093	0.213	-0.018
